Data as given in PubChem BioAssay AID2551 (National Center for Advancing Translational Sciences (NCATS), 2010).
Where “and” joins values, the source holds several entries; their conditions need not be identical. Equal entries are not always repeated. In all, about 310,000 compounds went through this assay and about 17,000 (5.5%) were called active. A call without a number means that no potency is given here. Another 11% or so got no clear call; they are omitted. The sample as a whole holds a higher share of actives than the screen did. A number with no mark means an inactive call. Calls follow the shape of the dose curve; as a rule, active = well fitted inhibition curve with a large enough effect; inconclusive = small, poorly fitted or top-dose-only effect, or effect the other way; inactive = no such curve, though single readings can be large or run the other way.
Also: nearly all actives have a fitted effect of over 60% in size.
Potency is read from the fitted curve at half-maximal effect.

What follows are compounds tested against Nuclear receptor ROR-gamma (Mus musculus) (UniProt P51450) (assay: qHTS for inhibitors of ROR gamma transcriptional activity). Conditions: Drosophila S2 Gal4-RORgamma UAS-luciferase reporter, 20 h; series mostly up to 53.6 µM.
Nuclear receptor ROR-gamma (Mus musculus), sequence (P51450 whole entry, looked up, the tested form may be a part): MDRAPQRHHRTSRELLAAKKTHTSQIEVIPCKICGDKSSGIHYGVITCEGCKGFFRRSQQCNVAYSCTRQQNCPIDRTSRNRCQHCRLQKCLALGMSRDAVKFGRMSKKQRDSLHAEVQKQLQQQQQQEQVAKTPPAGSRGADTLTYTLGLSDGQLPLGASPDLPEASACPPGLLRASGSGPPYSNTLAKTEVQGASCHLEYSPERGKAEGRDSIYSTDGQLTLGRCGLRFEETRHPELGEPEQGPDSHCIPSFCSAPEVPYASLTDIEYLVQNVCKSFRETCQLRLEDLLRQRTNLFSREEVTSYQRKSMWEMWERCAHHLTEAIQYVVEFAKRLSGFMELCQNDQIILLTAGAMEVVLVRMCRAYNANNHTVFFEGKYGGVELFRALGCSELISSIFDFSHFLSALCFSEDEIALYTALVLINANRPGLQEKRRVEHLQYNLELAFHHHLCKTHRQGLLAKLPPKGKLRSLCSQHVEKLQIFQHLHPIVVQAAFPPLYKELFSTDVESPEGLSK
Procedure, shortened: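 In this cell-based reporter format, copper sulfate (700 uM final) drives Gal4–ROR gamma fusion expression from a metallothionein promoter in Drosophila Schneider cells; compounds preincubated 1 hr, reporter read after 20 hr at ambient temperature.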
For N#CNC1=NCN(CCc2ccccc2)CN1, the Potency was “inactive”.
C/C(=N\NC(=O)c1ccc(C)cc1)C1C(=O)c2ccccc2C1=O was tested, and the Potency was 0.891 µM (active).
For O=c1[nH]c(=S)[nH]c2[nH]c(=S)[nH]c12, the Potency was “inactive”.
For O=C(NC1CC1)c1cccc(Br)c1, the Potency was “inactive”.
For CC(Oc1ccccc1[N+](=O)[O-])C(=O)N/N=C/c1ccoc1 (stereo not given), the Potency was “inactive”.
For Cc1[nH]nc(-c2ccc(OCc3cnn(-c4ccccc4)c3)cc2O)c1Oc1ccc(Cl)cc1, the Potency was 2.24 µM (active).
In the case of CSCCC(NS(=O)(=O)c1ccccc1F)C(=O)N1CC=C(c2ccccc2)CC1 (stereo not given), the Potency is reported as “inactive”.
In the case of Cc1nc2sc(C(c3ccco3)N3CCOCC3)c(O)n2n1 (stereo not given), the Potency is reported as “inactive”.
In the case of CC(=O)OCC(NC(=O)C(Cc1ccccc1)NC(=O)OC(C)(C)C)C1OC(n2ccc(=O)[nH]c2=O)C(OC(C)=O)C1OC(C)=O (stereo not given), the Potency is reported as “inactive”.
In the case of O=C(Nc1ccc2nccnc2c1)c1ccco1, the Potency is reported as “inactive”.
CC(Sc1nnc(CNC(=O)c2ccccc2F)n1C)C(=O)Nc1nccs1 (stereo not given) was tested, and the Potency was “inactive”.
In the case of COc1cccc(C(=O)Nc2nnc(S(=O)(=O)N3CCCCC3)s2)c1, the Potency is reported as “inactive”.
With Cc1ccc(S(=O)(=O)NCCC(=O)Nc2ccc(C)c(Cl)c2)cc1C the Potency was “inactive”.
For O=C(NC(=S)Nc1cccc2c(O)cccc12)c1cccc(Br)c1, the Potency was 11.2 µM (active).
Cc1cc(Nc2ccc(Cl)cc2)nc(N2CCOCC2)n1 was tested, and the Potency was “inactive”.
In the case of O=C(NCCN1CCCC(O)C1)c1cc(COc2c(F)cccc2F)on1 (stereo not given), the Potency is reported as “inactive”.
CC1C(=O)Nc2ccccc2N1C(=O)c1c(F)cccc1F (stereo not given) was tested, and the Potency was “inactive”.
In the case of Cc1nnc(SCC(N)=O)n1CC1CCCO1 (stereo not given), the Potency is reported as “inactive”.
For COc1ccc(/C=C/C(=O)c2ccc(OC)cc2O)cc1, the Potency was 8.91 µM (active) and 316 nM (active).
For COc1ccc(/C=C2\SC(=O)N(CCC(=O)NCCCn3ccnc3)C2=O)cc1, the Potency was “inactive”.
With COc1cccc(CCNC(=O)c2cccc(NC(=O)C3=C(C)OCCS3)c2)c1 the Potency was “inactive”.
Cc1ccc(NC(=O)C2CCN(S(=O)(=O)c3ccc4c(c3)NC(=O)CO4)CC2)cc1C was tested, and the Potency was “inactive”.
With CCCc1nn2c(=O)cc(CSCC(=O)Nc3cccc(C)c3)nc2s1 the Potency was “inactive”.
CCOC(=O)C1CCCN(C(=O)/C=C/c2ccc(OC)cc2)C1 (stereo not given) was tested, and the Potency was “inactive”.
COc1cc(NC(=O)CCS(=O)(=O)c2ccc3c(c2)oc(=O)n3C)cc(OC)c1 was tested, and the Potency was “inactive”.
COc1ccc(N2CCN(C(=O)[C@@H](NC(=O)c3cc(OC)cc(OC)c3)C(C)C)CC2)cc1 was tested, and the Potency was “inactive”.
In the case of COc1ccccc1NC(=O)c1ccc2nc(N3C(=O)CCC3=O)sc2c1, the Potency is reported as “inactive”.
With COc1ccccc1NC(=O)C1=C(C)Nc2nc3ccccc3n2C1c1cccs1 (stereo not given) the Potency was 11.2 µM (active).
With COc1ccc(C(=O)NCc2nnc(SCC(=O)Nc3cccc(OC)c3)o2)cc1 the Potency was “inactive”.
For O=C(N/N=C/c1ccc(OCc2ccccc2)cc1)c1ccc(O)cc1, the Potency was 8.91 µM (active).
For O=C(CCN1C(=O)[C@@H]2Cc3ccccc3CN2C1=O)NCc1ccccc1, the Potency was “inactive”.
For COc1ccc(OC)c(CCNC(=O)c2nn(C)c3c2CS(=O)(=O)c2ccccc2-3)c1, the Potency was “inactive”.
With CCN(CC)C(=O)COc1coc(CN2CCN(Cc3ccccc3)CC2)cc1=O the Potency was “inactive”.
With O=C(N/N=C/c1ccc([N+](=O)[O-])cc1)c1c[nH]c2ccccc12 the Potency was “inactive”.
CCOc1cccc(/C=N/NC(=S)NCCN2CCOCC2)c1O was tested, and the Potency was 1.41 µM (active).
CCn1ccnc1CN1CCCC(C(=O)c2ccc3c4c(cccc24)CC3)C1 (stereo not given) was tested, and the Potency was 1.26 µM (active).
O=C1OC2(CCCCC2)CC2=C1C1O[C@](c3ccsc3)(Cc3ccccc31)O2 gave an activity change, negative = inhibition of -3.37% [at 10 µM].
With O=C1CCCc2c1nc(-c1cccc(Cl)c1)n2O the Potency was “inactive”.
In the case of COc1cc(Nc2nc3ccc(Cl)cc3n3cnnc23)cc(OC)c1OC, the Potency is reported as “inactive”.
With CCn1c2ccccc2c2cc(NC(=S)N3CCOCC3)ccc21 the Potency was 3.16 µM (active).
